Screens (PubChem BioAssay)
Only some compounds are listed: those with a hit (about 12% of all), similar ones and a draw of the others.
G9a inh – qHTS Assay for Inhibitors of Histone Lysine Methyltransferase G9a; G9a H3K9 monomethylation, AlphaScreen, 2 h; AID 504332, 2011; Histone-lysine N-methyltransferase EHMT2 (Homo sapiens), Q96KQ7; actives 8.8% (n = 350,000); Potency, µM (top dose mostly 102 µM), without a hit: at the top dose activity, negative = inhibition, usual class: inhibitors; note: % is set by controls: 0 for no effect and ±100 for the full control effect; nearly all actives have a fitted effect of over 75% in size
Target sequence (Q96KQ7 913-1193 limits assumed): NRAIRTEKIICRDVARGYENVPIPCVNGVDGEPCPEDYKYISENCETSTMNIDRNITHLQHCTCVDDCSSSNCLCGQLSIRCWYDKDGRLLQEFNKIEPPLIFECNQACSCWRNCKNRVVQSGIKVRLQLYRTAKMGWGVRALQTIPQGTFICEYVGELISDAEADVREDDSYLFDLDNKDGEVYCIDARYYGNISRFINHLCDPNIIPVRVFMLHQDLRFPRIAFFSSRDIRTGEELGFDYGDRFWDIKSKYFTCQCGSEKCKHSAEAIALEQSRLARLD
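G9a (20 nM) preincubated 15 min RT with compounds, then 500 nM biotinylated H3K9 peptide and 20 uM SAM added; 2 h RT reaction. Monomethyl-H3K9 product detected by AlphaScreen with anti-H3K9me1 antibody, streptavidin donor and anti-rabbit IgG acceptor beads.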
PLK1 PBD block – qHTS for Inhibitors of PLK1-PDB (polo-like kinase 1 - polo-box domain): Primary Screen; Potency, µM, without a hit: max response, negative = inhibition, hits mostly inhibitors; AID 720504, 2013; actives 2.8% (n = 360,000); Serine/threonine-protein kinase PLK1 (Homo sapiens), P53350; Plk1 PBD binding of FITC phosphopeptide, fluorescence polarization; note: series mostly up to about 57 µM; % is set by controls: 0 for no effect and ±100 for the full control effect; nearly all actives have a fitted effect of over 65% in size
Sfp PPTase inh – qHTS Assay for Inhibitors of Bacillus subtilis Sfp phosphopantetheinyl transferase (PPTase); 4'-phosphopantetheinyl transferase ffp (Bacillus subtilis), Q9F4F7; Biochemical Sfp PPTase activity, qHTS; Potency, µM, for the others: largest response in the series, negative = inhibition, usual class: inhibitors; actives 3.5% (n = 310,000); AID 1490, 2009;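 note: the enzyme is Sfp with the accession as filed and its product quenches rhodamine fluorescence; 0% = enzyme reaction without inhibitor and -100% = no enzyme wells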
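Fluorescence-quenching assay: 15 nM Sfp-PPTase preincubated 15 min at room temperature with compound, then 5 uM rhodamine-CoA and 12.5 uM BHQ-2-labelled YbbR peptide added. Fluorescence (ex 525/em 598 nm) read at start and after 30 min; difference gives rate.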
HP1b chromo inh – HTS for Inhibitors of HP1-beta Chromodomain Interactions with Methylated Histone Tails | Chromobox protein homolog 1 (Homo sapiens), P83916 | AlphaScreen HP1-beta / biotin-H3K9me3 peptide binding | AID 540317, 2011 | Potency, µM (series often up to 114 µM), inactives show at the highest dose activity change, negative = inhibition, hits mostly inhibitors | actives 0.56% (n = 390,000); note: nearly all actives have a fitted effect of over 70% in size
Target sequence (P83916 whole entry, looked up): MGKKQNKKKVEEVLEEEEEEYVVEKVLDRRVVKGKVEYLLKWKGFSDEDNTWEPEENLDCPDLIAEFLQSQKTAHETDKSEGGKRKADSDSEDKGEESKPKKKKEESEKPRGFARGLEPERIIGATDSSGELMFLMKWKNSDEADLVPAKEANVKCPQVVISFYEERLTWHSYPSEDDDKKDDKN
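AlphaScreen: HP1-beta (50 nM) preformed 30 min with biotin-H3(1-18)K9me3 peptide (50 nM) in PBS pH 7.4, 0.01% Tween-20. Compound added for 30 min at RT, then streptavidin donor/nickel chelate acceptor beads (10 ug/mL) for 30 min.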
BAZ2B block – qHTS Assay for Inhibitors of BAZ2B; actives 4.4% (n = 360,000); AlphaScreen BAZ2B-H3K14Ac peptide displacement; AID 504333, 2011; Potency, µM (series often up to 114 µM), without a hit: top-dose activity change, negative = inhibition, hits mostly inhibitors; note: % is set by controls: 0 for no effect and ±100 for the full control effect; nearly all actives have a fitted effect of over 60% in size
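AlphaScreen luminescence quantifies BAZ2B engagement of H3K14Ac peptide; the protein and biotinylated peptide are both at 50 nM final, buffer PBS pH 7.4 with 0.01% Tween-20, all steps at room temperature.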
JMJD2A Tudor – qHTS Assay for Inhibitors of JMJD2A-Tudor Domain. Potency, µM (top dose mostly 114 µM), inactives show at the top dose activity change, negative = inhibition, actives largely listed as inhibitors. actives 4.4% (n = 390,000). AlphaScreen JMJD2A-Tudor / H3K4me3 peptide binding. AID 504339, 2011. Lysine-specific demethylase 4A (Homo sapiens), O75164; note: % is set by controls: 0 for no effect and ±100 for the full control effect; nearly all actives have a fitted effect of over 50% in size
Numbers without * were called inactive; ? = inconclusive; . = not tested or not shown; [ ] = another dose, or the depositor's remark. Calls come from the whole dose curve; as a rule, active = well fitted curve in the direction sought with a large enough effect; inconclusive = small, poorly fitted or top-dose-only effect, or another doubt; inactive = no such curve, though single readings can be large; an effect the other way counts as inactive or inconclusive. Potency is the fitted concentration of half-maximal effect.

SMILES	G9a inh	PLK1 PBD block	Sfp PPTase inh	HP1b chromo inh	BAZ2B block	JMJD2A Tudor
COC1=NS(=O)(=O)c2ccccc21	?	1%	-13%	22%	2%	5%
c1ccc(N2CCN(Cc3ccnc4ccccc34)CC2)cc1	4.5µM*	-5%	-9%	25%	?	56µM*
Fc1ccccc1C1c2[nH]c3ccccc3c2CCN1CCCn1cccn1 (stereo unspecified)	40µM*	-9%	3%	5%	-38%	?
COc1ccc(N2CCN(C(=O)CNC(=O)Cn3c(C)cc4ccccc4c3=O)CC2)cc1	3%	-1%	10%	31%	2%	-7%
O=C(N/N=C/c1cc(Cl)cc([N+](=O)[O-])c1O)c1cccc(S(=O)(=O)N2CCOCC2)c1	50µM*	-7%	.	-32%	25µM*	40µM*
CS(=O)(=O)N1CCC(C(=O)O)CC1	0%	-10%	8%	13%	5.6µM*	-13%
Cc1nc2c(C(=O)NCCc3ccccc3Cl)c[nH]n2c(=O)c1Cl	50µM*	27µM*	1%	14%	-22%	-29%
Cc1cc(C2C(C#N)=C(N)SC(N)=C2C#N)c(C)s1	1.3µM*	12%	?	18%	-6%	?
O=C(Nc1ccc(N2CCOCC2)cc1)Nc1ccc(Cl)c(Cl)c1	7.1µM*	-5%	-23%	20%	-10%	-32%
CCOc1ccc(CN2C(=O)c3ccccc3Sc3ccc(C(=O)O)cc32)cc1	6%[59 µM]	.	.	18%	-10%	-13%
CC(=O)Nc1nnc2n1CCS2	14µM*	.	.	-8%[57 µM]	-4%	22µM*
CC(C)OC(=O)CSc1nnc(Cc2ccccc2)n1Cc1ccco1	8.9µM*	-8%	22µM*	8%	6%	-12%
CN(CC(=O)Nc1ccc(F)cc1)C(=O)COC(=O)C1CCN(c2ccc(C(F)(F)F)cn2)CC1	79µM*	1%	.	30%	-5%	-41%
c1ccc(COc2cccc(-c3cc4nc(NCc5ccc6c(c5)OCO6)ccn4n3)c2)cc1	.	-2%	.	.	.	.
CCCCOc1ccc(CN2CCCCC2)cc1	-33%[59 µM]	2%	-14%	30%	-4%	-6%
COc1cc(C(=O)NC2=C(C#N)CCC2)cc(OC)c1OC	50µM*	-7%	19%	7%	-31%	-13%
CCCN1C2CCCC1CC(NC(=O)NC1CCCCC1)C2 (stereo unspecified)	23%	2%	12%	36%	9%	-11%
Cc1ccc(OCc2cc(C(=O)N3CCCC(C)C3)no2)cn1 (stereo unspecified)	.	-13%	.	.	.	.
N#CCNC1CC(=O)N(c2ccc(F)cc2)C1=O (stereo unspecified)	7.9µM*	-14%	?	1%	-6%	-19%
Cc1ccc2c(c1)cc(C(=O)NCc1ccccc1C)n2C	7%[59 µM]	.	.	17%	0%	-5%
COc1ccc(-c2cn(-c3ccccc3)c(=S)[nH]2)cc1OC	8.9µM*	21µM*	?	-6%	?	-33%
CCOc1ccccc1/C=N/Nc1ccnc(=O)[nH]1	42%[2.33 µM]	-3%	-26%	60%	7%	-8%
O=C(O)c1nn(-c2ccccc2)ccc1=O	.	12µM*	10%	14%	5%	-21%[11.4 µM]
CC(C)(C)c1ccc(S(=O)(=O)c2cnc(SCC(=O)Nc3ccc(F)c(Cl)c3)[nH]c2=O)cc1	-19%[59 µM]	.	.	20%	-31%	?
CCn1nnc2cc(C(=O)O)ccc21	.	1%	11%	9%	-4%	-8%
